Experimental findings from PubChem BioAssay (NCI) are described below.

This is part of a sample that, as a whole, favours compounds with a hit. Of some 83,000 tested, about 20% had one in any assay.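 A percent growth of 40 corresponds to 60% growth inhibition; 0 means no net growth; -100 means all cells died. Active threshold: below 10.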 A number with no mark means an inactive call. Calls of active or inactive are those of the source.

The assay concerns HL-60(TB) leukemia. The assay can be described thus: NCI-60 one-dose screen, 48 h (100 = growth as untreated, 0 = no growth, -100 = all killed). To be noted: 10 µM unless noted.
In the case of `CC(C)(C)CC(C)(C)Nc1c(-c2ccc(-c3ccccc3)cc2)nc2cnccn12`, the growth is 92.9%.

As for `COc1ccc(-c2[nH]nc(N)c2-c2cc(OC)c3c(c2)OCO3)cc1`, the growth is 20.5%.

As to `NNC(=O)NO`, the growth was 94.4%.

In the case of `CC(=O)n1cc(/C=C2\N=C(c3ccc(Cl)cc3)N(c3ccc(S(=O)(=O)Nc4nccs4)cc3)C2=O)c2ccccc21`, the growth is 73.3%.

On to `O=C1C=C(O)C(=O)C(CC2=C(O)C(=O)C=C(O)C2=O)=C1O`, for which the growth was 102%.

On to `Oc1c(CN2CCCC2)cc(COCc2ccccc2)c2cccnc12`, for which the growth is 10.6%.

Consider `COc1ccc(NC(=O)c2ccccc2-c2ccccc2)c(C(N)=O)c1`, for which the growth is -17.9% (active).

`O=c1ccc2nc(-c3ccccc3)nn(-c3ccccn3)c-2c1`: the growth is -28.1% (active).

Turning to `COc1ccc(C(=O)/C=C/Nc2cc(-c3ccccc3)nn2-c2ccccc2)cc1`, the growth was 93.2%.

In the case of `C#CC#CC#CC#CC#CC#CC#CC#CC[C@@H]1OC[C@H](COC(=O)O[C@@H](C(=O)O[C@H]2C[C@@]3(O)[C@@H](OC(=O)c4ccccc4)[C@@H]4[C@]5(OC(C)=O)CO[C@@H]5C[C@H](O)[C@@]4(C)C(=O)[C@H](OC(C)=O)C(=C2C)C3(C)C)[C@@H](NC(=O)c2ccccc2)c2ccccc2)O1`, the growth is 6.04% (active).

Consider `COC1OC(COS(=O)OC)C(O)C(O)C1OS(=O)OC` (stereo not given), for which the growth is 82.6%.

Regarding `COc1cc(/C=C/C(=O)N2CCC=CC2=O)cc(OC)c1OC`, the growth is -13.1% (active).

With `O=S1(=O)OC(c2cc(Cl)c(O)c(Br)c2)(c2cc(Cl)c(O)c(Br)c2)c2ccccc21`, the growth was 92.4%.

For the compound `CCOc1cc2ncc(C#N)c(Nc3ccc(F)c(Cl)c3)c2cc1NC(=O)/C=C/CN(C)C`, the growth was -52.6% (active).

Turning to `Cn1cc(-c2csc(-c3cn(CCNC(=O)OC(C)(C)C)c4ccc(F)cc34)n2)c2cccnc21`, the growth was 42.7%.

Regarding `CC(C)=CCC[C@](C)(O)[C@H]1CC[C@]2(C)[C@@H]1CC[C@@H]1[C@@]3(C)CC/C(=N/O)C(C)(C)[C@@H]3CC[C@]12C`, the growth was 5.25% [100 µM] (active).

With `CCOC(=O)C(=Cc1c(-c2ccccc2)[nH]c2ccccc12)C(=O)OCC`, the growth is -52% (active).

With `CC1SC(c2ccc(N(C)C)cc2)N(NC(=O)C(O)(c2ccccc2)c2ccccc2)C1=O` (stereo not given), the growth is 84.2%.

For `Fc1ccc(NCc2cn(-c3ccccc3)nc2-c2ccc(OCc3ccccc3)cc2)cc1Cl`, the growth is 79.5%.

As for `O=C1CCNC1`, the growth was 103%.

As for `COc1ccc(Cn2c(SC)nc(=O)n(Cc3ccc(Cl)cc3)c2=O)cc1`, the growth was 94.2%.

As to `CCn1c(Sc2nnc(NC(=O)CSC(=S)N3CCCCC3)s2)nc2c1c(=O)n(C)c(=O)n2C`, the growth was 95%.

For the compound `CN1CCN(CCCOc2cccc3nc(Nc4ccc(F)c(F)c4)ccc23)CC1`, the growth was 38.8%.

Turning to `CC(O)CN1CC(O)=C(c2nc3ccccc3s2)C1=N` (stereo not given), the growth was 93.8%.

Turning to `COCCOC(=O)C1=C(C)NC(=S)NC1c1ccc2c(c1)OCO2` (stereo not given), the growth was 92.1%.

For `C=C1CC[C@@H]2[C@](C)(COC(C)=O)[C@H](OC(C)=O)CC[C@@]2(C)[C@@H]1CC(Nc1ccc(S(=O)(=O)Nc2nccs2)cc1)C1=CCOC1=O` (stereo not given in full), the growth was -20.9% (active).

In the case of `O=C(Nc1ccc(Oc2ccc(F)cc2)c(Cl)c1)c1cccnn1`, the growth was 56.3%.

As to `CN1C(=O)N(C)C2(c3ccccc3)OC(=S)NC12c1ccccc1` (stereo not given), the growth was 95.6%.

For the compound `Clc1ccc2c(c1)C[C@H]1C[C@@H](c3cccs3)N2O1`, the growth is 107%.

For the compound `O=C(Nc1ccc(OS(=O)(=O)c2ccccc2)cc1)C1CCCCC1`, the growth is 94%.

`CC[C@]12C=CCN3CC[C@@]4(c5ccc(OC)cc5N(C)[C@H]4[C@@](O)(C(=O)OC)[C@@H]1OC(=O)CCC(=O)N[C@@H](Cc1c[nH]c4ccccc14)C(=O)OC)[C@@H]32`: the growth was -5.33% (active).

As to `CCOC(=O)CC/C(C)=N\Nc1ccc([N+](=O)[O-])cc1`, the growth is 26.4%.

As for `COc1ccc2[nH]c(=O)c(/C=C/C(=O)c3ccc(Nc4nccc(-c5ccc6ccccc6c5)n4)cc3)cc2c1`, the growth is 97.6%.

Take `COc1ccc(C2=NN(C(=O)c3cc(-c4ccc(C)cc4)nc4ccccc34)C(c3cc(-c4ccccc4)nn3-c3ccccc3)C2)cc1` (stereo not given): the growth is 90.6%.

On to `O=C1c2cc3c(cc2-c2c1c1ccc(Cl)cc1c(=O)n2CCCN1CCOCC1)OCO3`, for which the growth was 16.7%.
